Molecules are shown by their SMILES. Inconclusive results are not listed. A number with no mark means an inactive call. The source made the active and inactive calls. Calls come from the whole dose curve; as a rule, active = well fitted inhibition curve with a large enough effect; inconclusive = small, poorly fitted or top-dose-only effect; inactive = flat fitted curve, though single readings scatter.

In the test the target is Luciferin 4-monooxygenase (Photinus pyralis) (UniProt P08659). As to the kind of experiment: Counterscreen Assay for Enhancers of SMN2 Splice Variant Expression: Interaction with Luciferase Reporter. As to conditions: purified firefly luciferase, luminescence, 5 min; series mostly up to 51 µM; activity change, negative = inhibition: at the top concentration. An excerpt: NIH Chemical Genomics Center [NCGC] NIH Molecular Libraries Probe Production centers Network [MLPCN] MLPCN Grant: R03 MH084179-01 Assay Submitter (PI): Elliot Androphy NCGC Assay Overview: Spinal muscular atrophy (SMA) is caused by insufficient levels of the survival motor neuron protein SMN. The SMN locus on chromosome 5q13 contains two inverted copies of SMN called SMN1 and SMN2 which are 99% identical at the amino acid level. SMN1 is a fully functional protein and SMN2 skips exon 7 90% of the time. Skipping of exon 7 produces non-functional protein product. 10% of the SMN2 protein includes exon 7 and is fully functional. In the SMA disease state, mutations in the SMN1 locus are the cause of the disease state. Because only 10% of SMN2 is of the fully functional form, it is not sufficient to overcome the deficiency produced by the loss of the SMN1 product. A therapy that either increases the amount of SMN2 product made increases the inclusion of exon 7 has been proposed for the treatment of SMA. We have designed an assay to identify small molecules that can increase the amount of functional SMN2 product by appending a luciferase reporter gene after the native SMN2 gene, such that inclusion of exon 7 in the expressed product places the luciferase sequence in frame, thus generating functional luciferase enzyme. One potential source of false positives in the primary screening assay is stabilization of the reporter luciferase via direct binding. […]
Luciferin 4-monooxygenase (Photinus pyralis), sequence (P08659 whole entry, looked up, canonical isoform): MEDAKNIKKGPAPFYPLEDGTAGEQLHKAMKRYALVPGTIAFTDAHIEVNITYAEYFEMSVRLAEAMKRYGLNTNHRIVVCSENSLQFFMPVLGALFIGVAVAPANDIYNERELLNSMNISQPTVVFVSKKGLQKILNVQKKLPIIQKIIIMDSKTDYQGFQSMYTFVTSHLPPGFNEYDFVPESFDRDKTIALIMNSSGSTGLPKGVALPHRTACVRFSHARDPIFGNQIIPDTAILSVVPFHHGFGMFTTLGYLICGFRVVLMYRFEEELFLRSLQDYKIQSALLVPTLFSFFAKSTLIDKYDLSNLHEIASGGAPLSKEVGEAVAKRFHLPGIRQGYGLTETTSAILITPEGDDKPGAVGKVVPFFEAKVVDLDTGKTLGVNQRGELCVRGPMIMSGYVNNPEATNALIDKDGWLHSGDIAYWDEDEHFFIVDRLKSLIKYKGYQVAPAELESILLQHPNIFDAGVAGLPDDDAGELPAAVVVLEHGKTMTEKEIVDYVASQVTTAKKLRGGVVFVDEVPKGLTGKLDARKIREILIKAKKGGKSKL
NCGC Assay Protocol Summary: The primary screen utilizes a luciferase reporter gene assay, combining the promoter and splicing based cassettes in tandem with the major portion of the native SMN1 cDNA, and then transfected into HEK293 cells. […] Sequence, Parameter, Value, Description (1) Reagent, 2.5 uL, Enzyme in buffer (note A) (2) Compound, 23 nL, From stock solutions (3) Time, 5 minutes, Room temp (4) Reagent#2.5 ul, Luciferase detection reagent (note B) (5) Detector, 1 sec integrate, Luminescent read on Viewlux (note C) Sigma enzyme (1 mg) considered to be MW 61,000 diluted in 357 ul assay buffer to 50 uM stock. […]
As to `C[C@@H]1O[C@@H](O[C@H]2C[C@@H](O)[C@]3(CO)[C@H]4[C@H](O)C[C@]5(C)[C@@H](C6COC(=O)C6)CC[C@]5(O)[C@@H]4CC[C@]3(O)C2)[C@H](O)[C@H](O)[C@H]1O` (stereo partly drawn), the activity change, negative = inhibition was 13.4% [at 48.7 pM].
For the compound `O=C(C1CCN(c2nc3ccc(Br)cc3s2)CC1)N1CCC2(CC1)OCCO2`, the Potency is 7.08 µM (active).
As to `CC[C@]1(O)CC(O[C@@H]2CC(N(C)C)C(O)C(C)O2)c2c(cc3c(c2O)C(=O)c2c(O)cccc2C3=O)C1C(=O)OC` (stereo partly drawn), the “activity change, negative = inhibition” value was 6.06%.

For the origin of these results see PubChem BioAssay AID1733 (National Center for Advancing Translational Sciences (NCATS), 2009).
